PubChem BioAssay (NCI)
This is part of a sample that, as a whole, favours compounds with a hit. Of some 83,000 tested, about 20% had one in any assay.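 Single-dose data. Exposure time 48 hours. Values below 10 considered active.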 A number with no mark means an inactive call. Active and inactive are the calls of the source.

Experiments:
Test in all cases: NCI-60 one-dose screen, 48 h (100 = growth as untreated, 0 = no growth, -100 = all killed)
Settings in all cases: 10 µM
[1] = system: NCI-H23 lung
[2] = system: NCI-H226 lung
[3] = system: NCI-H322M lung
[4] = system: HOP-62 NSCLC
[5] = system: HOP-92 NSCLC
[6] = system: NCI-H522 lung
[7] = system: A549/ATCC NSCLC
[8] = system: 786-0 renal
[9] = system: COLO 205 colon
[10] = system: NCI-H460 lung

Compound | growth [1] | growth [2] | growth [3] | growth [4] | growth [5] | growth [6] | growth [7] | growth [8] | growth [9] | growth [10]
Cc1ccc(C(=O)NNC(=O)CSc2nc3ccccc3c(=O)[nH]2)cc1 | 98.5% | 92.4% | 99.2% | 98.8% | 90.6% | 106% | 111% | 95.2% | 97.8% | 
COc1cccc(-c2ccc(/C=N/NC(=O)c3[nH]c4ccc(Br)cc4c3-c3ccccc3)o2)c1 | 22.4% | 31.4% | 45.7% |  | 54.4% | -42.8% (active) | 19.6% | 9.39% (active) | -40.6% (active) | 4.13% (active)
O=C(CSc1nnc(-c2c[nH]c3ccccc23)n1-c1ccccc1)c1ccc(Cl)cc1 | 40.8% | 17.6% | 58.7% | 47.1% | 65% | 67% | 37.5% | 44.9% | 42.6% | 
O=C(CNc1nc(-c2ccccc2)cs1)Nc1ccc(Br)cc1 | -90.8% (active) | -58.6% (active) | -99.5% (active) | -78.8% (active) | -71.5% (active) | -77.8% (active) | -82.3% (active) | -73.2% (active) | -77.4% (active) | 
COC1CC(Cn2cc(COc3ccc4ccc(=O)oc4c3)nn2)C(OCc2ccccc2)C(OCc2ccccc2)C1OCc1ccccc1 (stereo not drawn) | 95.1% | 92.8% | 106% | 98.9% | 80.3% | 92.4% | 92.3% | 102% | 121% | 
O=[N+]([O-])c1ccc(-c2nc(-c3ccccc3)c(-c3ccccc3)n2-c2ccc(S(=O)(=O)Nc3ncccn3)cc2)cc1 | 23.9% | 27.7% | 65.7% | 61.9% | 5.67% (active) | 69.4% | 60% | 35.9% | 125% | 
Cn1cc(/C=N/Nc2cccc(Cl)n2)c2ccccc21 | 69.2% | 68.9% | 89.9% | 75.8% | 42.8% | 74.3% | 76% | 63.7% | 67.7% | 
CC(C)(C)Nc1nc2cc(Cl)c(Cl)cc2nc1S(C)(=O)=O | -63.6% (active) | -83% (active) | 98% | 88.1% | -5.25% (active) | -80.6% (active) | 94.1% | 44% | 31.2% | 
CN1CCO/C1=C(/NC(=O)c1ccc(Cl)cc1)[P+](c1ccccc1)(c1ccccc1)c1ccccc1 | 84.5% | 89.3% | 96.6% | 95% | 60.9% | 58.4% |  | 103% | 68.9% | 
CC(=O)Nc1nc(-c2ccc(N3CCN(C)CC3)c(NS(=O)(=O)c3ccc(C(F)(F)F)cc3)c2)cs1 | 55.8% | 40.1% | 88.2% | 63.7% | 9.58% (active) | 11.4% | 55.5% | -62.5% (active) | 36% | 
CCOC(=O)C(Cc1ccccc1)N1C(=O)/C(=C/N2N=C(c3ccc(OC)cc3)CC2c2ccc3ccccc3c2)SC1=S (stereo not drawn) | -55.5% (active) | -41.8% (active) | 18.2% | -54.8% (active) | -8.32% (active) | 1.04% (active) | 21.7% | 13.8% | -86% (active) | 
CS(=O)(=O)Nc1ccc(-c2ccc3c(c2)ncn3-c2ccc(NC(=O)Nc3ccc(Br)cc3)cc2)cc1 | 3.9% (active) | 9.71% (active) | 15.3% |  | 26.8% | -23.4% (active) | 12.1% | -13.6% (active) | -27.9% (active) | 2.98% (active)
COc1ccc(-c2cc(C(=O)N=Nc3c(O)[nH]c4ccccc34)c3ccccc3n2)cc1 | -36.4% (active) | -36% (active) | 6.23% (active) | -42.7% (active) | -46.5% (active) | 24.3% | -37.4% (active) | -40.9% (active) | -5.77% (active) | 
COC1=C[C@]23CCC(=O)N2CCc2cc4c(cc2[C@@H]3[C@@H]1OC(=O)CCCC(C)C)OCO4 | 53.2% | 23.3% | 108% | 70.5% | 95.6% | -2.41% (active) |  | 80.5% | 68% | 
CN(C)c1nc(NCCNS(=O)(=O)c2ccc(C(=O)/C=C/c3ccccc3)cc2)nc(Nc2ccc(F)cc2)n1 | 28.8% | 27.8% | 44.1% |  | -12.1% (active) | 61.6% | 45.4% | -20.6% (active) | 54% | 14.9%
O=c1oc2ccccc2cc1-c1csc(N=Nc2c(O)[nH]c3ccc(Br)cc23)n1 | 61.5% | 58.4% | 92.9% | 40.2% | -7.7% (active) | 67.4% | 100% | 12.5% | 127% | 
C#CCNC(=O)CCC(=O)OC[C@]12CC[C@@H](C(=C)C)[C@@H]1C1CC[C@@H]3[C@@]4(C)CCCNC(C)(C)[C@@H]4CC[C@@]3(C)[C@]1(C)CC2 (stereo partly drawn) | -91.8% (active) | -80.8% (active) | 39.2% | -23.9% (active) | -14.4% (active) | -82.7% (active) | -76.5% (active) | -58.3% (active) | -83% (active) | 
Clc1ccc(/C=N/Nc2ncnc3sc4c(c23)CCN(Cc2ccccc2)C4)cc1 | 13.9% | -54.2% (active) | 22.3% | -33.5% (active) | -59.6% (active) | 1.08% (active) | -53.2% (active) | -84.8% (active) | -86.1% (active) | 
Nc1nc2c(F)c(F)c(F)c(F)c2s1 | 102% | 98.6% | 103% | 92.6% | 90.5% | 89.5% | 99.4% | 85.1% | 114% | 
C/C(=C\CC/C=C(\C)CC/C=C(\C)CC[C@@H](O)C(C)(C)O)CC/C=C(\C)CC[C@@H](O)C(C)(C)O | 31.8% | 38.8% | 98.1% | 96.6% | 26% | 21.8% | 26.1% | 47.4% | 41.9% | 
Cc1ccc2nc(-c3ccc(-c4nnc(SCC(=O)Nc5ccc(Cl)cc5)o4)cc3)[nH]c2c1 | 29.1% | 9.53% (active) | 27.6% | 61.8% | 84.9% | 51.1% | 29.1% | 68.5% | 46.1% | 
CCOC(=O)C1=C(N)N(c2ccc(C)cc2)C2=C(C(=O)CC(C)(C)C2)C1c1ccccc1OC (stereo not drawn) | 109% | 99.7% | 93.4% |  | 117% | 97.6% |  | 99.6% | 134% | 111%
COc1cc(Cn2c(C(F)(F)F)cc3c(Cl)ncnc32)ccn1 | -66.6% (active) | 72.2% | -73.3% (active) |  | 49.1% | 56% | 92.6% | 93.3% | 79.9% | 2.75% (active)
C=C[C@H]1[C@H](O[C@@H]2OC(CO)[C@@H](O)[C@H](O)C2OC(=O)c2c(O)cc(O)cc2-c2cccc(O)c2)OC=C2C(=O)OCC[C@H]21 (stereo partly drawn) | 96.5% | 98.8% | 93.8% |  | 132% | 106% |  | 105% | 107% | 107%
O=C(NO)c1ccc(-c2nc3ccc4[nH]ncc4c3c3c2CCCC3)cc1 | -56.7% (active) |  | -1.64% (active) | 0.238% (active) | -16.6% (active) | -43% (active) | 6.83% (active) | -8.73% (active) | -20.1% (active) | -43.4% (active)
Cc1cccc(-c2nc(Nc3ccccc3C(=O)O)c3ccccc3n2)c1 | 20.8% | 36.1% | 48.7% |  | -5.02% (active) | 59.9% | 43.6% | 25% | 121% | 19.1%
C/C(=N\NC(N)=S)c1ccc(Nc2nc(SC(C)C)nc(-c3ccccc3)c2C#N)cc1 | 52.5% | 27.5% | 74.3% |  | -11.1% (active) | 78% | 53.7% | 18.2% | 92.5% | 41.7%
N#Cc1ccc(-c2nn(-c3ccc(C(=O)O)cc3)cc2CNc2cccc(Br)c2)cc1 | 10.6% | 44.4% | 85.5% |  | 56.5% | 73.4% | 55.7% | 45% | 117% | 37.8%
